Screens deposited in PubChem by National Center for Advancing Translational Sciences (NCATS).
This is one part of a sample in which hits are shown more often than they occur.
nsP2pro primary – CHIKV nsP2 protease inhibition, primary qHTS; Potency, µM (doses to about 24.9 µM), for inactives: top-dose activity change, negative = inhibition, usual class: inhibitors; AID 1964107; 1.1% of 31,000 active; FRET peptide cleavage, nsP2pro, fluorescence 1 h; also: nearly all actives have a fitted effect of over 60% in size
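FRET cleavage of 2.5 uM peptide 2 by 150 nM CHIKV protease domain at pH 8.0 (Tris, Tween 20). Compounds at 7 concentrations (up to 25 uM) preincubated 15 min. Fluorescence read after 1 h at room temperature.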
CHIKV nsP2 cell – cell-based CHIKV nsP2 protease inhibition, secondary; shares compounds with nsP2pro primary; cell-based CHIKV nsP2 protease reporter assay; Potency, µM (series often up to 51.1 µM), inactives show top-dose activity change, negative = inhibition, most hits filed as inhibitors; 10% of 450 active; AID 1964100; also: nearly all actives have a fitted effect of over 70% in size
CHIKV NSP2 FL – full-length CHIKV NSP2 protease inhibition, selectivity | shares compounds with nsP2pro primary | Full-length CHIKV NSP2 protease enzymatic counterscreen | Potency, µM (titrated, usually from 50.7 µM), for the others: at the highest dose activity change, negative = inhibition, actives largely listed as inhibitors | 39% of 410 active; also: nearly all actives have a fitted effect of over 65% in size
Furin counter – selectivity counter-screen for CHIKV nsP2 protease inhibitors: human furin; 6% of 410 active; AID 1964102; Recombinant human furin enzymatic counterscreen, fluorogenic substrate; shares compounds with nsP2pro primary; Potency, µM (series often up to 50.6 µM), without a hit: top-dose activity change, negative = inhibition, most hits filed as inhibitors
NS23 peptide cs – blocks CHIKV nsP2 protease cleavage of endogenous NS2/3 peptide; shares compounds with nsP2pro primary; Purified CHIKV nsP2 protease, endogenous NS2/3 peptide cleavage; Potency, µM (series often up to 51 µM), for the others: at the highest dose activity change, negative = inhibition, most hits filed as inhibitors; 34% of 410 active; also: nearly all actives have a fitted effect of over 55% in size
Papain cs – papain protease inhibition, counterscreen for nsP2pro inhibitors | shares compounds with nsP2pro primary | purified papain protease activity, enzymatic inhibition | Potency, µM (titrated, usually from 51 µM), for inactives: at the highest dose activity change, negative = inhibition, hits mostly inhibitors | 5% of 410 active
Target sequence (P00784 whole entry, looked up): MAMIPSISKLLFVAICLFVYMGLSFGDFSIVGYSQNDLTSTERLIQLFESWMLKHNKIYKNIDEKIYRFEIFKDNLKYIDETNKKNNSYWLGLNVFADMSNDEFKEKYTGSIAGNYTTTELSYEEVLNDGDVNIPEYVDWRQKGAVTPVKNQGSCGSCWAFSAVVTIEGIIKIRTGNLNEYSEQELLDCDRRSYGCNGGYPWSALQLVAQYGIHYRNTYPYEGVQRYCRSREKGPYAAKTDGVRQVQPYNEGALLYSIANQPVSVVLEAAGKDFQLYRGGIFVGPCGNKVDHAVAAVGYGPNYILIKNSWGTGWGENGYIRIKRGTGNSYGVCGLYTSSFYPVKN
nsP2pro conf qHTS – CHIKV nsP2 protease inhibition, confirmatory qHTS; shares compounds with nsP2pro primary; Potency, µM (highest dose often 25.5 µM), for the others: at the highest dose activity change, negative = inhibition, actives largely listed as inhibitors; CHIKV nsP2 protease enzymatic activity, qHTS; 43% of 410 active; also: nearly all actives have a fitted effect of over 75% in size
HCV NS3 counter – HCV NS3/4A protease inhibition, counterscreen. shares compounds with nsP2pro primary. HCV NS3/4A protease biochemical counterscreen. Potency, µM (top dose mostly 50.9 µM), most hits filed as inhibitors. 20% of 410 active. AID 1964106; also: nearly all actives have a fitted effect of over 55% in size
* = called active by the depositor; i = inactive; ? = inconclusive; [ ] = dose if it differs, or a comment. Calls follow the shape of the full dose curve. % is scaled to controls: 0 for no effect and ±100 for the full control effect; potency is read from the fitted curve at half-maximal effect.

SMILES	nsP2pro primary	others
COc1ccc(Cl)cc1CNCCSc1nnnn1-c1ccccc1	-30%
CC(C)CC(=O)N1[C@@H](c2ccco2)[C@@H](C(=O)O)C[C@]12CCCCNC2=O	?	CHIKV nsP2 cell=4%
CS(=O)(=O)Nc1ccc(OCC(=O)N2CCN(c3ccc(F)cc3)CC2)nc1	-15%
COc1c/c(=C2\C=c3ccccc3=N2)[nH]/c1=C/c1[nH]c(C)cc1C	-18%
COc1ccc(C)c2sc(N(Cc3cccnc3)C(=O)COc3ccccc3)nc12	-11%
COc1c(C)c(C(=O)c2ccc(N)c(C(=O)O)c2)n2ccccc12	-2%
Cc1cc(-c2ccc(/C=C3\SC(=Nc4ccc(Cl)c(C(=O)O)c4)NC3=O)o2)c([N+](=O)[O-])cc1C	-23%
O=C1CCN(Cc2cccc(F)c2)CCCOCCN1	0%
CN1Cc2ccccc2NC(=O)C12CCNC2 (stereo not drawn)	-16%[39.2 µM]
COc1ccc(C2Nc3ccccc3C(=O)N2Cc2ccccc2)cc1COc1ccc(F)cc1 (stereo not drawn)	-4%
C/C(=C1\CCOC(=O)S1)N(C=O)Cc1cnc(C)nc1N	5%
O=C(OCC1OC(Oc2ccc(O)cc2COC(=O)C2(O)C(O)CCC(=O)C2OC(=O)C2C=CCC2)C(OC(=O)C2C=CCC2)C(O)C1O)C1C=CCC1 (stereo not drawn)	15%[10 µM]
CN1CCN(c2ncc3c(n2)CCN(Cc2ccc(Br)s2)C3)CC1	?	CHIKV nsP2 cell=?;CHIKV NSP2 FL=18µM*;Furin counter=-9%;NS23 peptide cs=?;Papain cs=5%;nsP2pro conf qHTS=?;HCV NS3 counter=12µM*
CCS(=O)(=O)N1CCC(Oc2cccc(C(=O)NCc3ccccn3)c2)CC1	2%
O=C(Nc1cncnc1)c1cccs1	-3%
O=C(OCc1cccc(O)c1O[C@@H]1O[C@H](CO)[C@@H](O)[C@H](O)[C@H]1O)C1(O)C(=O)C2C=CC1C1C=CC(=O)C(O)(C(=O)OCc3cccc(O)c3O[C@@H]3O[C@H](CO)[C@@H](O)[C@H](O)[C@H]3O)C21 (stereo partly drawn)	2%[5.1 µM]
C=C1C(=O)O[C@@H]2[C@H]3C(=C)[C@@H](O)C[C@H]3C(=C)C[C@@H](O)[C@@H]12	35%
CCN(CC)Cc1ccc(C(=O)N(CCc2ccccc2OC)[C@@H]2CCNC2)cc1	?	CHIKV nsP2 cell=12%[17.6 µM];CHIKV NSP2 FL=6.3µM*;Furin counter=-9%;NS23 peptide cs=-40%[17.2 µM];Papain cs=-20%[17.2 µM];nsP2pro conf qHTS=?;HCV NS3 counter=?
COc1ccc2c(c1)c(CC(=O)OC/C=C(\C)CC/C=C(\C)CCC=C(C)C)c(C)n2C(=O)c1ccc(Cl)cc1	-3%
O=C(Nc1ccc(N2CCC(N3CCCCC3)CC2)c(C(=O)O)c1)c1ccccc1	11µM*	CHIKV nsP2 cell=-5%;CHIKV NSP2 FL=2.9µM*;Furin counter=?;NS23 peptide cs=9.2µM*;Papain cs=-3%;nsP2pro conf qHTS=6.3µM*;HCV NS3 counter=1.8µM*
